# Activity calls are given as the source filed them. How the source made its calls: active means hit-call score of the fitted dose curve at least 0.9, where 1 is the maximum; inactive means score below 0.9.
# Tests used:
# [1] = ATG_GLI_CIS: Attagene CIS-FACTORIAL HepG2 Assay for human Zinc Finger Protein GLI1 (AID 2282945); details: HepG2, Attagene cis-factorial reporter mRNA, GLI element; actives raise or lower the signal
# Summary of the method: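 Bidirectional curve fits relative to DMSO, using reporter mRNA levels from RT-PCR plus capillary electrophoresis. Cells were HepG2 transiently carrying cis-regulated reporter constructs, harvested 24 h after dosing.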
# [2] = ATG_GRE_CIS: Attagene CIS-FACTORIAL HepG2 Assay for human Glucocorticoid Response Elements (GRE) (AID 2282947); details: HepG2 GRE cis-reporter, Attagene multiplex mRNA; actives raise or lower the signal
# Summary of the method: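 Reporter transcripts read by RT-PCR with capillary electrophoresis fluorescence after a 24 h chemical exposure of HepG2 cells transiently transfected with multiple cis-element reporter units. Gain or loss fitted against DMSO.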
# [3] = ATG_ISRE_CIS: Attagene CIS-FACTORIAL HepG2 Assay for human Interferon Regulatory Factor 1 (IRF1) binding to an Interferon-Stimulated Response Element (ISRE) (AID 2282948); details: HepG2 ISRE cis-reporter (Attagene), mRNA transcription readout; actives raise or lower the signal
# Summary of the method: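 Multiplexed mRNA reporter readout in human liver HepG2 cells: cis-element-driven reporters transfected, compound added for 24 h, transcripts amplified, fluorescently labelled and sized by capillary electrophoresis; curve fitting bidirectional against DMSO.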
# [4] = ATG_M_32_CIS: Attagene CIS-FACTORIAL HepG2 Assay for M32 Transcription Factor (Internal Marker) (AID 2282949); details: HepG2 Attagene cis-factorial M32 reporter, mRNA; actives raise or lower the signal;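 further: background control marker of the multiplexed CIS panel rather than a real target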
# Summary of the method: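 HepG2 transfectants (cis-regulated reporter transcription units) dosed 24 h. Reporter mRNA by RT-PCR plus CE, analysed as gain or loss relative to DMSO.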
# [5] = ATG_M_06_CIS: Attagene CIS-FACTORIAL HepG2 Assay for M06 Transcription Factor (Internal Marker) (AID 2282950); details: HepG2 Attagene CIS-FACTORIAL M06 internal marker reporter; actives raise or lower the signal
# Summary of the method: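 Measured 24 h post-dosing in transiently transfected HepG2 cells, this internal-marker endpoint reports reporter mRNA via RT-PCR with fluorescent primer extension and capillary electrophoresis. DMSO served as negative control and baseline for bidirectional fitting.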
# [6] = molecular target: Hypoxia-inducible factor 1-alpha (Homo sapiens) (UniProt Q16665); assay: ATG_HIF1a_CIS: Attagene CIS-FACTORIAL HepG2 Assay for human Hypoxia Inducible Factor 1 (HIF1A) (AID 2282951); details: HepG2 Attagene cis-factorial HIF1a reporter transcription; actives raise or lower the signal
# Summary of the method: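 Fluorescence intensity of capillary-separated, 6-FAM-labelled reporter amplicons gives mRNA induction in HepG2 cells carrying transfected cis-promoter reporter units; cells exposed 24 h, responses fitted up or down from DMSO.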
# [7] = molecular target: Hepatocyte nuclear factor 6 (Homo sapiens) (UniProt Q9UBC0); assay: ATG_HNF6_CIS: Attagene CIS-FACTORIAL HepG2 Assay for human Hepatocyte Nuclear Factor 6 (HNF6) (AID 2282952); details: HepG2 Attagene cis-factorial HNF6 reporter transcription; actives raise or lower the signal
# Summary of the method: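 Twenty-four-hour chemical treatment of reporter-transfected HepG2 cells precedes RNA isolation, DNase-treated reverse transcription and PCR of reporter sequences. Labelled fragments are sized by capillary electrophoresis and fitted bidirectionally versus DMSO.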
# [8] = ATG_MRE_CIS: Attagene CIS-FACTORIAL HepG2 Assay for human Metal Responsive Element (MRE) (AID 2282954); details: HepG2 MRE cis-reporter transcription, Attagene multiplex; actives raise or lower the signal
# Summary of the method: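 Endogenous MRE-dependent transcription read as reporter mRNA in transiently transfected human HepG2 cells at 24 h. RNA reverse-transcribed, PCR-amplified, labelled and resolved by capillary electrophoresis; gain or loss relative to DMSO.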
# [9] = ATG_PBREM_CIS: Attagene CIS-FACTORIAL HepG2 Assay for human Phenobarbital-responsive Enhancer Module (PBREM) (AID 2282955); details: HepG2 PBREM cis-reporter, Attagene multiplexed transcription; actives raise or lower the signal
# Summary of the method: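 Cells were transfected with cis-element reporter units and treated for 24 h, after which RNA was extracted and reporter transcripts measured by RT-PCR and capillary electrophoresis.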
# [10] = molecular target: Paired box protein Pax-6 (Homo sapiens) (UniProt P26367); assay: ATG_Pax6_CIS: Attagene CIS-FACTORIAL HepG2 Assay for human Paired Box 6 (PAX6) (AID 2282956); details: HepG2 CIS-FACTORIAL PAX6 reporter transcription, RNA readout; actives raise or lower the signal
# Summary of the method: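 Fluorescent RT-PCR products separated by capillary electrophoresis report PAX6-linked promoter mRNA in HepG2 cells 24 h post-dose. Curves fitted bidirectionally, DMSO as negative control.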
# [11] = ATG_PXRE_CIS: Attagene CIS-FACTORIAL HepG2 Assay for human Pregnane X Receptor Element (PXRE) (AID 2282957); details: HepG2 Attagene CIS-FACTORIAL PXRE reporter, mRNA; actives raise or lower the signal
# Summary of the method: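 Bidirectional activity, baselined to DMSO, derived from reporter mRNA fluorescence (RT-PCR plus capillary electrophoresis) in HepG2 cells bearing cis-promoter reporter units, 24 h exposure.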
# [12] = ATG_PPRE_CIS: Attagene CIS-FACTORIAL HepG2 Assay for human Peroxisome Proliferator-activated Response Element (PPRE) (AID 2282958); details: HepG2 PPRE cis-element reporter, Attagene transcription factor profiling; actives raise or lower the signal
# Summary of the method: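 In this cell-based multiplex, a PPRE cis element drives a reporter sequence in transiently transfected HepG2 cells. Following 24 h treatment, labeled cDNA amplicons are sized and quantified by capillary electrophoresis, with DMSO defining baseline.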
# [13] = ATG_Sox_CIS: Attagene CIS-FACTORIAL HepG2 Assay for human SRY-box transcription factor (SOX) (AID 2282960); details: HepG2 Attagene cis-factorial SOX reporter, mRNA; actives raise or lower the signal
# Summary of the method: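 Measures mRNA induction of a SOX1-associated reporter in HepG2 after 24 h dosing. Fluorescently labelled RT-PCR fragments are separated by capillary electrophoresis, and gain or loss relative to DMSO control is fitted.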
# [14] = ATG_SREBP_CIS: Attagene CIS-FACTORIAL HepG2 Assay for human Sterol Regulatory Element Binding (SREBP) (AID 2282962); details: HepG2 Attagene cis-factorial SREBP reporter, mRNA; actives raise or lower the signal
# Summary of the method: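 Endogenous factor activity is measured in HepG2 through multiplexed reporter units under cis-element control. Following a 24 h incubation, reporter transcripts are reverse-transcribed, PCR-amplified and sized by capillary electrophoresis; activity is fitted in both directions relative to DMSO.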
# [15] = molecular target: Signal transducer and activator of transcription 3 (Homo sapiens) (UniProt P40763); assay: ATG_STAT3_CIS: Attagene CIS-FACTORIAL HepG2 Assay for human Signal Transducer and Activator of Transcription 3 (STAT3) (AID 2282963); details: HepG2, Attagene cis-factorial STAT3 reporter transcription; actives raise or lower the signal
# Summary of the method: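 Readout is reporter transcript quantified by RT-PCR and capillary electrophoresis, with 6-FAM primer extension and HpaI digestion. Total RNA is taken 24 h after dosing transiently transfected HepG2 carrying cis-regulated reporter units. Bidirectional fit against DMSO.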
# [16] = ATG_TA_CIS: Attagene CIS-FACTORIAL HepG2 Assay for human TA Basal Promoter (AID 2282964); details: HepG2 Attagene CIS-factorial TA basal promoter reporter; actives raise or lower the signal
# Summary of the method: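 Cis-factorial format in HepG2: reporters report endogenous factors, not chimeric Gal4 fusions. After 24 h treatment, reporter transcripts were measured by RT-PCR-capillary electrophoresis fluorescence, analysed bidirectionally versus DMSO.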
# [17] = molecular target: Transcription factor Sp1 (Homo sapiens) (UniProt P08047); assay: ATG_Sp1_CIS: Attagene CIS-FACTORIAL HepG2 Assay for human Specificity Protein 1 (Sp1) (AID 2282961); details: HepG2 Sp1 cis-reporter transcription, actives raise or lower the signal
# Summary of the method: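 Cells: HepG2, transiently transfected with cis-regulated multiplexed reporters. Exposure: 24 h. Detection: reporter transcripts amplified, fluorescently labeled, restriction-digested and sized by capillary electrophoresis. Analysis: bidirectional fit relative to DMSO.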
# [18] = molecular target: Heat shock factor protein 1 (Homo sapiens) (UniProt Q00613); assay: ATG_HSE_CIS: Attagene CIS-FACTORIAL HepG2 Assay for human Heat Shock Transcription Factor 1 (HSE) (AID 2282953); details: HepG2 HSE cis-reporter, Attagene RNA transcription; actives raise or lower the signal
# Summary of the method: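 Reporter mRNA induction in HepG2 is measured 24 h after dosing, using transiently transfected multiplexed cis-regulated reporter units. Signal comes from capillary electrophoresis of labelled RT-PCR products, with DMSO as negative control.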
# [19] = ATG_RORE_CIS: Attagene CIS-FACTORIAL HepG2 Assay for human RAR-related Orphan Receptor Element (RORE) (AID 2282959); details: HepG2 Attagene cis-factorial RORE reporter, mRNA; actives raise or lower the signal
# Summary of the method: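 Endogenous factor activity at a cis response element is read as reporter transcript levels in HepG2 cells, 24 h post-dose. Transcripts are quantified by RT-PCR with capillary electrophoresis, and data fitted in both directions against DMSO.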
# Sequence of Signal transducer and activator of transcription 3 (Homo sapiens) (P40763 whole entry, looked up): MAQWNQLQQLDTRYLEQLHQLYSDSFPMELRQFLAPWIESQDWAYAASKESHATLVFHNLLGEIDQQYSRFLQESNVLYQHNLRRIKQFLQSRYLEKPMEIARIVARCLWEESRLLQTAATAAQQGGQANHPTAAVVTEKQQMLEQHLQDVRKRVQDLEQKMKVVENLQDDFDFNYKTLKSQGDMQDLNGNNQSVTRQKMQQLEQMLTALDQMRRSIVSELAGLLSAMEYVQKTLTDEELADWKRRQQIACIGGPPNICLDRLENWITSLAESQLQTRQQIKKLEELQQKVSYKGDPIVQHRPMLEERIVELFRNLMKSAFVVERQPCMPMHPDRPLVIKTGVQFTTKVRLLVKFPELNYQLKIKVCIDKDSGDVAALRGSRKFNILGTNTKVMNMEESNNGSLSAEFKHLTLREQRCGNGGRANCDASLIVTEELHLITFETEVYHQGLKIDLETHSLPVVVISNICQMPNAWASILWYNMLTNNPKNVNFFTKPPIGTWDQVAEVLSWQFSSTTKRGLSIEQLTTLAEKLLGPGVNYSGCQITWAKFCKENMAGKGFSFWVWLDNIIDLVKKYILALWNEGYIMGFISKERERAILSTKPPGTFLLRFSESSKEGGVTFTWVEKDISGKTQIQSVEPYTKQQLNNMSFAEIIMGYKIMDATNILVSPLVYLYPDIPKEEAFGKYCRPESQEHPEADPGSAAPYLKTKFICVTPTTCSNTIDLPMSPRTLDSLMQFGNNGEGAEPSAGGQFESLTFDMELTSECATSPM
# Sequence of Transcription factor Sp1 (Homo sapiens) (P08047 whole entry, looked up): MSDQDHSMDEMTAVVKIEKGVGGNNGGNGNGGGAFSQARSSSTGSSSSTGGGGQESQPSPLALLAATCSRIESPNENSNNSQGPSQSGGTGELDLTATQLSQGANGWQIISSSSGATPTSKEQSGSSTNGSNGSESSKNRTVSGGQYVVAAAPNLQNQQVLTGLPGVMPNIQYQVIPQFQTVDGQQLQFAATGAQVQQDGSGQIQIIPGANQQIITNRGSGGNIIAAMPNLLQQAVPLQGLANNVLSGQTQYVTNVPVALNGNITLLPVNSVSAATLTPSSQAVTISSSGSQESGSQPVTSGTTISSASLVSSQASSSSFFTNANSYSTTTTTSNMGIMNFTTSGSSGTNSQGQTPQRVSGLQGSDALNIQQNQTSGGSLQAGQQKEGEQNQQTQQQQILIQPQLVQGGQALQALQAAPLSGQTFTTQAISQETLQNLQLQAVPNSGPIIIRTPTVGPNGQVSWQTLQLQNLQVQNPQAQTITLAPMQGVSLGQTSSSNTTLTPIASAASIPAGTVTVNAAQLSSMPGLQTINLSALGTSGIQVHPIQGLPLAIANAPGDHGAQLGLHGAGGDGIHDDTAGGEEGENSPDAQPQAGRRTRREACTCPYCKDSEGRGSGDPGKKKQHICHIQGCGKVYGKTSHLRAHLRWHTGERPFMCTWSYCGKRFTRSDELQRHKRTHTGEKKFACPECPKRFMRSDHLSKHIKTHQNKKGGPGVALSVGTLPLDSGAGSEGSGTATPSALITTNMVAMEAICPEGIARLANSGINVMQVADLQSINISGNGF
# Sequence of Hepatocyte nuclear factor 6 (Homo sapiens) (Q9UBC0 whole entry, looked up, the tested form may be a part): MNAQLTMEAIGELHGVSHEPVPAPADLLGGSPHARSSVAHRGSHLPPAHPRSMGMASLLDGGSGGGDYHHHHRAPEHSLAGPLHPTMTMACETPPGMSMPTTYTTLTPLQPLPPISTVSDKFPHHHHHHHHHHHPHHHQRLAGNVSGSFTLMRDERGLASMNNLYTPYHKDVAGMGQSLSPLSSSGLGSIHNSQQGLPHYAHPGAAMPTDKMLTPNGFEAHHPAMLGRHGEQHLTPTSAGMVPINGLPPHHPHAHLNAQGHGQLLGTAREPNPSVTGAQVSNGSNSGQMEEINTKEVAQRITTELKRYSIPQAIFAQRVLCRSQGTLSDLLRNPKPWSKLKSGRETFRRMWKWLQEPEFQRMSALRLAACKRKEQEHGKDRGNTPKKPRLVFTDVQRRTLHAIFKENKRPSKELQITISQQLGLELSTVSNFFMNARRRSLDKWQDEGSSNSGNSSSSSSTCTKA
# Sequence of Paired box protein Pax-6 (Homo sapiens) (P26367 whole entry, looked up): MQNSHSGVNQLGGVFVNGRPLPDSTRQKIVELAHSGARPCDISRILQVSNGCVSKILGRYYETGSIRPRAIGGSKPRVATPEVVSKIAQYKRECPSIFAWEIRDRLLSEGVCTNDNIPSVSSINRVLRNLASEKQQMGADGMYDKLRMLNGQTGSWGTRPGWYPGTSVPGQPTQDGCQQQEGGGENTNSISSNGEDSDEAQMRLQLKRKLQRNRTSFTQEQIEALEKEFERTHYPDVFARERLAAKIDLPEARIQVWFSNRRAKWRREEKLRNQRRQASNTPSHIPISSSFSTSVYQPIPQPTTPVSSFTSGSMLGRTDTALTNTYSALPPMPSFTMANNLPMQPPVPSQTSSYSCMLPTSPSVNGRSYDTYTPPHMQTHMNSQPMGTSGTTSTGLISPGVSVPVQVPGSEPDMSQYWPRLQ
# Sequence of Heat shock factor protein 1 (Homo sapiens) (Q00613 whole entry, looked up): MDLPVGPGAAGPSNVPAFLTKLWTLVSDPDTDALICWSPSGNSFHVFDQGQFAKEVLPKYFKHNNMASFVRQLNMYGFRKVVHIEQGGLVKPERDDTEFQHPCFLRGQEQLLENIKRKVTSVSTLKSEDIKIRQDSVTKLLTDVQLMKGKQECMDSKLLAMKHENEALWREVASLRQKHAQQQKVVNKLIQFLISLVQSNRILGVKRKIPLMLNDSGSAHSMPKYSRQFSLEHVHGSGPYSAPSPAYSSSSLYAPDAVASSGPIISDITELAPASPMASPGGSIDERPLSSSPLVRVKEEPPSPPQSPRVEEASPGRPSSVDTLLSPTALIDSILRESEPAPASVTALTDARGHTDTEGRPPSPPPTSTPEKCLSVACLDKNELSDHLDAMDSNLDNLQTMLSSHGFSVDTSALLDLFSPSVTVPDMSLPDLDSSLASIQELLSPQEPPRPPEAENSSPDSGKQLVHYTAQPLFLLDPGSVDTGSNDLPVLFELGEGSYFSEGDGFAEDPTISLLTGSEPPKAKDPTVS
# Sequence of Hypoxia-inducible factor 1-alpha (Homo sapiens) (Q16665 whole entry, looked up): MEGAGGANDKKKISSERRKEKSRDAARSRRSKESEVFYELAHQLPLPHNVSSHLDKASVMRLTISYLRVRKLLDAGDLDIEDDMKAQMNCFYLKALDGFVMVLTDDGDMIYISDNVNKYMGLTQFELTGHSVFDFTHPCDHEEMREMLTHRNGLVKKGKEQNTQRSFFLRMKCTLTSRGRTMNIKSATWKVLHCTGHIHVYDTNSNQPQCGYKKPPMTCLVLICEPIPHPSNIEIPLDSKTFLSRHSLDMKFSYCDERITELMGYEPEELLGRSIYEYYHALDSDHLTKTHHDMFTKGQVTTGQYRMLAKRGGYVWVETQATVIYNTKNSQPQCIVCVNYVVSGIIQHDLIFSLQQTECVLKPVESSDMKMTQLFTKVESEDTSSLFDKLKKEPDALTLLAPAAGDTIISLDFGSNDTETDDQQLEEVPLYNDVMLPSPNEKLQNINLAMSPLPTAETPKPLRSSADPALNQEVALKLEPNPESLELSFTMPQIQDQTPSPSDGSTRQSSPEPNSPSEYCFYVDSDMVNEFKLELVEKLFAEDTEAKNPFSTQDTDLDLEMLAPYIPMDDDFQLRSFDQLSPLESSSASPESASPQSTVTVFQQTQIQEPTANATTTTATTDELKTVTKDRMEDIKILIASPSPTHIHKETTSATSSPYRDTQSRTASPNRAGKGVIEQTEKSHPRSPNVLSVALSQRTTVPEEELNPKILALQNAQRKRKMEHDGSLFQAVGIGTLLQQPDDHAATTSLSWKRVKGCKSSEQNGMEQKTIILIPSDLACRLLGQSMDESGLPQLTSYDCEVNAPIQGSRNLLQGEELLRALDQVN
structure (smiles),measurement,setting,value
CC(=O)OC1CCCCC1C(C)(C)C (stereo not given),outcome,[1],inactive
same,outcome,[2],inactive
same,outcome,[3],inactive
same,outcome,[4],inactive
same,outcome,[5],inactive
same,outcome,[6],inactive
same,outcome,[7],inactive
same,outcome,[8],inactive
same,outcome,[9],inactive
same,outcome,[10],inactive
same,outcome,[11],inactive
same,outcome,[12],inactive
same,outcome,[13],inactive
same,outcome,[14],inactive
same,outcome,[15],inactive
same,outcome,[16],inactive
CC1=CCC(C(C)C)C=C1 (stereo not given),outcome,[1],inactive
same,outcome,[3],inactive
same,outcome,[4],inactive
same,outcome,[5],inactive
same,outcome,[6],inactive
same,AC50,[8],62.6 µM (active)
same,outcome,[9],inactive
same,outcome,[10],inactive
same,AC50,[11],3.56 µM (active)
same,outcome,[13],inactive
same,outcome,[17],inactive
same,outcome,[14],inactive
same,outcome,[15],inactive
same,outcome,[16],inactive
O=C(Oc1ccccc1)c1ccccc1O,outcome,[1],inactive
same,outcome,[2],inactive
same,outcome,[3],inactive
same,outcome,[4],inactive
same,outcome,[5],inactive
same,outcome,[6],inactive
same,outcome,[18],inactive
same,outcome,[8],inactive
same,outcome,[9],inactive
same,outcome,[10],inactive
same,outcome,[11],inactive
same,outcome,[13],inactive
same,outcome,[17],inactive
same,outcome,[15],inactive
same,outcome,[16],inactive
C1CNCCN1,outcome,[1],inactive
same,outcome,[2],inactive
same,outcome,[3],inactive
same,outcome,[4],inactive
same,outcome,[5],inactive
same,outcome,[6],inactive
same,outcome,[7],inactive
same,outcome,[8],inactive
same,outcome,[9],inactive
same,outcome,[10],inactive
same,outcome,[11],inactive
same,outcome,[19],inactive
same,outcome,[13],inactive
same,outcome,[17],inactive
same,outcome,[14],inactive
same,outcome,[16],inactive
CCOC(=O)c1ccc(C)cc1,outcome,[1],inactive
same,outcome,[2],inactive
same,outcome,[3],inactive
same,outcome,[4],inactive
same,outcome,[5],inactive
same,outcome,[6],inactive
same,outcome,[7],inactive
same,outcome,[8],inactive
same,outcome,[9],inactive
same,outcome,[10],inactive
same,AC50,[11],56.8 µM (active)
same,outcome,[12],inactive
same,outcome,[13],inactive
same,outcome,[14],inactive
same,outcome,[15],inactive
same,outcome,[16],inactive
CCCCOCC(C)O (stereo not given),outcome,[1],inactive
same,outcome,[2],inactive
same,outcome,[3],inactive
same,outcome,[4],inactive
same,outcome,[5],inactive
same,outcome,[6],inactive
same,outcome,[18],inactive
same,outcome,[8],inactive
same,outcome,[9],inactive
same,outcome,[10],inactive
same,outcome,[11],inactive
same,outcome,[19],inactive
same,outcome,[13],inactive
same,outcome,[17],inactive
same,outcome,[15],inactive
same,outcome,[16],inactive
O=C(OCCc1ccccc1)c1ccccc1,outcome,[1],inactive
same,outcome,[2],inactive
same,outcome,[3],inactive
same,outcome,[4],inactive
same,outcome,[5],inactive
same,outcome,[6],inactive
same,outcome,[7],inactive
same,outcome,[8],inactive
same,outcome,[9],inactive
same,outcome,[10],inactive
same,outcome,[11],inactive
same,outcome,[12],inactive
same,outcome,[19],inactive
same,outcome,[13],inactive
same,outcome,[17],inactive
same,outcome,[14],inactive
same,outcome,[15],inactive
CC1CC(=O)CC(C)(C)C1 (stereo not given),outcome,[1],inactive
same,outcome,[2],inactive
same,outcome,[3],inactive
same,outcome,[4],inactive
same,outcome,[5],inactive
same,outcome,[6],inactive
same,outcome,[18],inactive
same,outcome,[8],inactive
same,outcome,[10],inactive
same,outcome,[11],inactive
same,outcome,[12],inactive
same,outcome,[13],inactive
same,outcome,[17],inactive
same,outcome,[14],inactive
same,outcome,[15],inactive

# Reference: PubChem BioAssay (EPA / NIEHS)
